Shown are actives, neighbours in structure and some others; about 2% of the full set was active somewhere.
Shn3 3UTR inh – reduction of Shn3 3'UTR firefly luciferase signal, primary screen, Schnurri-3 inhibitor project, cell-based, Clone20 osteoblasts, set 2; AID 588674, 2011; Clone20 osteoblast Shn3 3'UTR firefly luciferase, 24 h; hit rate 0.52% among 360,000; inhibition, % at 12.5 µM;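 active = mean inhibition of at least 75% with every replicate also reaching 75%; inconclusive = mean inhibition at least 75% but some replicate below; inactive = mean inhibition below 75%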
Calb FLC – C. albicans growth inhibition with fluconazole, primary screen, CaCi-2 strain, Alamar Blue fluorescence | C. albicans CaCi-2 (fluconazole-resistant clinical isolate) + fluconazole, 48 h | growth inhibition, % (concentration not given with the values) | hit rate 0.57% among 300,000;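 active = growth inhibition above about 58% in most replicates, limit read from the data, passing the limit was not always enough; inconclusive = exactly half the replicates above a set limit; inactive = most replicates below a set limit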;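 note: all wells also contain fluconazole at 8 µg/ml as a sub-toxic cotreatment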
697 NFkB inh – inhibitors of PMA/ionomycin-induced NF-kB reporter, 697 cells, primary screen, B-cell NF-kB inhibitor project, cell-based, luminescence, uHTS. hit rate 0.33% among 330,000. inhibition, % at 4 µM. AID 435022, 2010. 697 B-cell NF-kB luciferase reporter, 16 h; in the data active = inhibition above about 35%
Beta apoptosis – inhibitors of cytokine-induced beta cell apoptosis, primary screen, luminescence; protection from apoptosis, % (concentration not given with the values); INS-1E cytokine-induced death, ATP luminescence, 48 h; percent of positive-control rescue, neutral wells zero; hit rate 0.8% among 300,000;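 active = Every replicate reaches about 75%, or at least half do and their mean reaches it too, limit read from the data; inconclusive = At least half of replicates reach the limit but their mean does not; inactive = Under half of replicates reach the limit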;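 note: higher means more ATP so stronger rescue from cytokine killing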
Jurkat NFkB inh – inhibitors of induced NF-kB luciferase reporter, primary screen, TCR NF-kB activation inhibitor project, cell-based, luminescence, uHTS | Jurkat, PMA/ionomycin-induced NF-kB luciferase reporter | inhibition, % at 4 µM | hit rate 0.53% among 330,000; in the data active = inhibition above about 50%
Numbers stand for hits; – = inactive; ? = inconclusive; · = not tested or not shown.

SMILES | Shn3 3UTR inh | Calb FLC | 697 NFkB inh | Beta apoptosis | Jurkat NFkB inh
N/C(Cc1ccc(Cl)cc1Cl)=N\OC(=O)c1ccccc1 | – | 118 | – | – | –
NS(=O)(=O)c1ccc(N/N=C/c2cn(-c3ccccc3)nc2-c2cccs2)c([N+](=O)[O-])c1 | – | – | – | 108 | –
Cc1nc2c(C)c(C)c(C)c(C)c2nc1C | – | – | – | – | –
CN(C)c1nc(-c2ccccn2)nnc1-c1ccccc1 | 93 | – | – | – | –
Clc1ccccc1CN1CCC(Cc2ccccc2)CC1 | – | – | – | – | –
NS(=O)(=O)c1ccc(N/N=C/c2cn(-c3ccccc3)nc2-c2cccs2)cc1 | – | – | – | – | –
CCn1c(-c2ccc(C)cc2)nn(CC(=O)NCCc2ccccc2)c1=S | – | – | – | 127 | –
COC(=O)C1=C(C)N(Cc2ccccc2)C(=NCc2cccc(C(F)(F)F)c2)N[C@H]1c1cccc(C(F)(F)F)c1 | – | · | – | 99 | –
COc1cccc(OCCn2cc(/C=N/NC(=O)c3ccncc3)c3ccccc32)c1 | – | – | – | – | –
CCc1ccc2c(c1)CCCN2C(=O)c1ccccc1C(=O)O | 88 | – | – | – | –
CCN(CC)c1nc(-c2ccccn2)nc(-c2ccccc2)c1C#N | – | 103 | – | · | –
CC1=N/C(=C/c2cccnc2)C(=O)O1 | – | – | – | – | –
CCOC(=O)C1=CCC(c2cccc(C)c2)N(S(=O)(=O)c2ccc(C)cc2)C1 (configuration not stated) | – | · | · | · | ·
O=C(C(Sc1ccccc1)c1ccccc1)N1CCN(c2ccccc2F)CC1 (configuration not stated) | – | – | – | 90.5 | –
O=C(Cn1c2ccc(F)cc2c2nc3n(c(=O)c21)CCS3)N1CCCC1 | – | 89 | – | – | –
NC(=O)c1ccc(NC(=O)c2cc(S(=O)(=O)N3CCCCC3)ccc2N2CCOCC2)cc1 | – | · | – | – | –
CC(C)C[C@@H]1NC(=O)[C@H](C(C)C)NC(=O)c2cc([N+](=O)[O-])cc(I)c2NCC[C@@H](C(N)=O)NC1=O | · | – | – | – | –
NS(=O)(=O)c1ccc(CCNCc2cc(Cl)ccc2OCc2ccccc2)cc1 | – | – | – | – | –
Cc1nc2c(O)c3c(c(O)c2nc1C)C1C=CC3CC1 | 97.1 | · | · | · | ·
Nc1nonc1C(=O)NCCNCc1cc(Br)ccc1OCc1ccccc1F | 85 | – | – | – | –
Oc1ccc(Cc2ccccc2)c2cccnc12 | – | · | · | · | ·
Cc1ccc(C)c2[nH]c(=O)c(C(c3nnnn3C(C)(C)C)N3CC=C(c4ccc(F)cc4)CC3)cc12 (configuration not stated) | – | · | · | · | ·
CC1=CC(C)(C)Nc2ccc(OC(=O)CN3C(=O)c4cccc5cccc(c45)C3=O)cc21 | – | – | · | – | ·
C/C(=N\NC(=O)C(C)n1nc(C)c([N+](=O)[O-])c1C)c1ccccc1O (configuration not stated) | – | – | – | 92 | –
Cc1ccc(S(=O)(=O)CCC(=O)OCCOc2cccc(Br)c2)cc1 | – | · | – | – | –
SMILES | Shn3 3UTR inh | Calb FLC | 697 NFkB inh | Beta apoptosis | Jurkat NFkB inh
CC(C)=CCc1cc([C@@H]2COc3c(ccc4c3C=CC(C)(C)O4)C2)c(O)cc1O | 92 | – | – | – | –
Cc1ccc(NS(=O)(=O)c2ccc(NC(=O)CN(c3cc([N+](=O)[O-])ccc3C)S(C)(=O)=O)cc2)c(C)c1 | – | – | – | 106 | –
O=C(Cc1ccccc1)NCCS(=O)(=O)N1CCN(c2cccc(Cl)c2)CC1 | – | – | – | – | –
CCSc1ccc(NC(=O)c2cccnc2)cc1 | – | · | – | 104 | –
COc1ccc(C)cc1NC(=O)C(Sc1nnnn1C)c1ccccc1 (configuration not stated) | – | 95.2 | – | – | –
CCN(CC)CCOC(=O)c1ccc(N/C=C(/C#N)c2nc(-c3ccc4c(c3)OCO4)cs2)cc1 | – | – | – | 113 | –
O=C(CSc1nc(-c2ccco2)cc(C(F)(F)F)n1)NCCc1ccccc1 | – | 98 | – | – | –
O=C(Oc1c(Cl)cc(Cl)c2ccccc12)N1CCCC1 | – | – | – | – | –
COc1ccc(C(=O)NC(=S)NNC(=O)c2ccccc2C)cc1 | – | 101 | – | – | –
COc1ccc(CC2=CC(=O)c3ccccc3C2=O)cc1 | 89 | – | – | · | –
Cc1noc(C)c1COc1ccc(C(=O)O)cc1 | – | – | – | – | –
CCC(C)NC(=O)c1ccc(NC(=O)CC2SC(N3CCCC3)=NC2=O)cc1 (configuration not stated) | – | · | – | – | –
COc1ccc(-n2cccc2/C=C2\C(=N)N3N=C(C(C)C)SC3=NC2=O)cc1 | – | 98 | – | – | –
CC1=C[C@@H](C)[C@@H](c2ccc(C(F)(F)F)cc2)OC1=O | – | – | – | · | –
Cc1cc(/C=N/NC(=O)c2ccncc2)c(C)n1-c1ccccc1 | – | – | – | – | –
Cn1c(=O)c2[nH]c(CCCCCCCCc3nc4ccccc4[nH]3)nc2n(C)c1=O | 86 | · | · | · | ·
O=C(Nc1ccc(N2CCN(Cc3ccccc3Cl)CC2)cc1)c1cccnc1 | – | – | – | 78 | –
CCCCCC(=O)N1C[C@@H](n2cc(-c3ccc(F)cc3)nn2)[C@H](O)C[C@@H]1c1ccc(C)cc1 | – | · | · | · | ·
O=C(NCc1c(O)ccc2ccccc12)c1ccccc1 | – | – | – | – | –
Cc1cc(N)ccc1NC(=O)CN1CCCC1 | – | – | – | – | –
NC(Cc1ccc(F)cc1)c1csc(Nc2nccc(C(F)(F)F)n2)n1 (configuration not stated) | – | · | · | · | ·
CN(C(=O)c1cccc(NC(=O)Cc2ccc(NC(=O)C3CCCN(C(=O)C4CCCCC4)C3)cc2)c1)C1CCC1 (configuration not stated) | – | · | · | · | ·
C/C(=N\NC(=O)C1COc2ccccc2O1)c1ccc(C)o1 (configuration not stated) | – | – | – | – | –
CCCC1S/C(=N/N=C/c2ccco2)NC1=O (configuration not stated) | – | – | – | – | –
O=C(O)c1ccc(S(=O)(=O)/N=C2\C=C(Nc3ccccc3F)C(=O)c3ccccc32)cc1 | ? | – | – | 99.3 | –
SMILES | Shn3 3UTR inh | Calb FLC | 697 NFkB inh | Beta apoptosis | Jurkat NFkB inh
CCCCN(CCCC)S(=O)(=O)c1ccc(C(=O)Nc2nnc(COC)o2)cc1 | – | 88 | – | – | –
COc1cc(OC)cc(C(=O)NC2CCN(Cc3nnnn3Cc3ccc(F)cc3)CC2)c1 | – | 116 | – | – | –
CC(O)CNc1nc(N)[nH]c(=O)c1N=Nc1ccccc1 (configuration not stated) | – | · | · | · | ·
O=[N+]([O-])c1cnc(Sc2ccncn2)s1 | – | – | – | 109 | –
Cc1ccc(-c2nc(Nc3ccc(O)cc3)c3ccccc3n2)cc1 | – | – | – | – | –
CCc1cc(C(=O)Nc2cc(S(=O)(=O)N3CCCCC3)ccc2N2CCN(C)CC2)sc1C | – | · | · | · | ·
CCCCCCc1ccc(N2C[C@H](Cc3ccccc3)[C@@H](CC(=O)NCc3ccc(OC)cc3)C2=O)cc1 | – | – | – | 99.8 | –
